This passage reports binding signal results from paper PMC7862700, “An all-to-all approach to the identification of sequence-specific readers for epigenetic DNA modifications on cytosine”.

Common to all, as to experiment: DAPPL (digital affinity profiling via proximity ligation, sequencing); 10 mM Tris-HCl pH 7.5, 50 mM NaCl, 1 mM DTT, 4% glycerol, room temperature, 30 min; GST-TFs on glutathione beads, 16-mer random dsDNA library, 0.1% formaldehyde crosslink after washing; high values mean tight binding
What all share (conditions): protein: recombinant; tags: N-terminal GST; dsDNA, one strand shown

Test [1] has as its target T1, ELK1 (Homo sapiens, UniProt P19419 1-428).
T1 sequence: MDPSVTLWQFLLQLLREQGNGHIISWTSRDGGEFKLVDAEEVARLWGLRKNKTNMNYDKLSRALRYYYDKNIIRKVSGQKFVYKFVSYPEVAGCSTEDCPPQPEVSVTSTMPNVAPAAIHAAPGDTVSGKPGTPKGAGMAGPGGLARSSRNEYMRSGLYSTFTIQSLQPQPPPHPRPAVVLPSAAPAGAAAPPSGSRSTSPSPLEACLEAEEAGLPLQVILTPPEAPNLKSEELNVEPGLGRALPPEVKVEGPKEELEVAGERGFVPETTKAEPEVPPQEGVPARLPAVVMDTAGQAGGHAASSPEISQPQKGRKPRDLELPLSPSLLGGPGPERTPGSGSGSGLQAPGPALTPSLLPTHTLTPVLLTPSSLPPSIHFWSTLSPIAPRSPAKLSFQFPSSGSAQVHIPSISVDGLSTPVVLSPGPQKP
The method, boiled down: (§1)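 Beads coated with glutathione captured GST-fused human transcription factors that had been expressed in yeast, and the factors were then given DNA barcodes and pooled with a tag-only sample. The pools were incubated with 200 nmole of a random double-stranded 16-mer DNA library in Tris/NaCl/DTT/glycerol buffer for 30 min at room temperature, washed, crosslinked with 0.1% formaldehyde and proximity-ligated with BsaI/T4 ligase at 37 °C for 1 h. PCR amplification and Illumina NextSeq500 sequencing came last. Binding signal is each hexamer's read frequency for a factor divided by its frequency for the tag-only sample.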

Test [2] concerns the target T2, GABPA (Homo sapiens, UniProt Q06546 1-454).
T2 sequence: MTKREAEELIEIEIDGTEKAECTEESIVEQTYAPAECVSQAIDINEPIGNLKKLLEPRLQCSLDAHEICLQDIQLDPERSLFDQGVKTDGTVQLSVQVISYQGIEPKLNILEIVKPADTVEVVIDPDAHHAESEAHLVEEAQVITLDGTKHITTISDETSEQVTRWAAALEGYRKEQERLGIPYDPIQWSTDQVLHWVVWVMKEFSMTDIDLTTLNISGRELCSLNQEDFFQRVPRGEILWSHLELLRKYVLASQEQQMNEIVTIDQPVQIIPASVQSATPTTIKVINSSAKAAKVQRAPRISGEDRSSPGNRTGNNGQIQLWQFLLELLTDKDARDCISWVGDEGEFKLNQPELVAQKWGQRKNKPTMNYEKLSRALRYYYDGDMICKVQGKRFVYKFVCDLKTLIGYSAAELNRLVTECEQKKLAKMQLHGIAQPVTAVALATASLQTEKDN
In short, it runs like this: as §1

Test [3] has as its target T3, ERG (Homo sapiens, UniProt P11308 1-479).
T3 sequence: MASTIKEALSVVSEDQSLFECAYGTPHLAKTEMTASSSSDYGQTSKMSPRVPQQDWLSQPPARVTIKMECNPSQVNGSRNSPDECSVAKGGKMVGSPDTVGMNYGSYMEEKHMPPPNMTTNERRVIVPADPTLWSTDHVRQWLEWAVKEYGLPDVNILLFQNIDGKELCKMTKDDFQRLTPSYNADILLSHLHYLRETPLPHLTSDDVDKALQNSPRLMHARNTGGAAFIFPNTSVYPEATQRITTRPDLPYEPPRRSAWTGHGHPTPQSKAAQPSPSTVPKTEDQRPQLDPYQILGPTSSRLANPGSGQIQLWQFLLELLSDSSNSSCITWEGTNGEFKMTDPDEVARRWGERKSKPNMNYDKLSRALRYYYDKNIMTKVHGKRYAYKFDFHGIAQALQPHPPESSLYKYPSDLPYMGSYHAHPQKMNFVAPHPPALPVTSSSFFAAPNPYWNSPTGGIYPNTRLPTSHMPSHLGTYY
In short, it runs like this:
as §1

Test [4] deals with T4, FEV (Homo sapiens, UniProt Q99581 1-238).
T4 sequence: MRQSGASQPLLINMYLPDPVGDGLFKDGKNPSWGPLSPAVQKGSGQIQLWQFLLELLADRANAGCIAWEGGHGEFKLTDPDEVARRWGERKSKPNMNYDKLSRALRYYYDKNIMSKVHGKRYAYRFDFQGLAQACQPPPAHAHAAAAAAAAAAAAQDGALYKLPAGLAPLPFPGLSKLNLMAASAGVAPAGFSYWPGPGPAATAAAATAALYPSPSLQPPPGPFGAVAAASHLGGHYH
In short, it runs like this: as §1

For test [5], the target named is ETV5 (Homo sapiens, UniProt P41161 1-510). The method, boiled down:
as §1

For test [6], the target named is ELF4 (Homo sapiens, UniProt Q99607 1-663). The method, boiled down: as §1
The target of test [7] is ETV1 (Homo sapiens, UniProt P50549 1-477). In short, it runs like this: as §1
Test [8] deals with T5, ETV3L (Homo sapiens, UniProt Q6ZN32 1-361).
T5 sequence: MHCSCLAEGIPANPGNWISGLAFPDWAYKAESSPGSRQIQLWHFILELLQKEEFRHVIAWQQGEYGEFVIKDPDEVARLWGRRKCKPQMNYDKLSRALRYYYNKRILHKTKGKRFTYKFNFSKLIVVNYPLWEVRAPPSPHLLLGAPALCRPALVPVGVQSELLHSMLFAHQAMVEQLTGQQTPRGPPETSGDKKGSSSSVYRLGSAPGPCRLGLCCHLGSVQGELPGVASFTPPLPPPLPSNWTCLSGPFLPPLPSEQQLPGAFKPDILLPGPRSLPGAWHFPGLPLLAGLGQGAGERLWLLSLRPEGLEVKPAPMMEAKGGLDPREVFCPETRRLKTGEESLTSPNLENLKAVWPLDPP
In short, it runs like this:
as §1

The target in test [9] is T6, ETS2 (Homo sapiens, UniProt P15036 1-469).
T6 sequence: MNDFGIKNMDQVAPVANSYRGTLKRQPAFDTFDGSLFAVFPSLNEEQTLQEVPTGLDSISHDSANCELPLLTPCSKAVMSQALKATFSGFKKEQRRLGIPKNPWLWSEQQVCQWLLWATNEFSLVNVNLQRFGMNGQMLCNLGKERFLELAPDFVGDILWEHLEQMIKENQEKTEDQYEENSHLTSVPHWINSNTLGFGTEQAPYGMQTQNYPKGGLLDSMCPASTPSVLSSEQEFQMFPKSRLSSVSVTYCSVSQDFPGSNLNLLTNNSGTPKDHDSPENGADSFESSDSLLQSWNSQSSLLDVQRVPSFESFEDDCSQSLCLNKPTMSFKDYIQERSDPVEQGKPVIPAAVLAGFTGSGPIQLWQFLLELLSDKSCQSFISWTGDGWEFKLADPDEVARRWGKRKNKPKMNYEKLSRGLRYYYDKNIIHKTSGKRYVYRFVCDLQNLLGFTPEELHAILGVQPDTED
The method, boiled down: as §1

The target in test [10] is T7, SPDEF (Homo sapiens, UniProt O95238 1-335).
T7 sequence: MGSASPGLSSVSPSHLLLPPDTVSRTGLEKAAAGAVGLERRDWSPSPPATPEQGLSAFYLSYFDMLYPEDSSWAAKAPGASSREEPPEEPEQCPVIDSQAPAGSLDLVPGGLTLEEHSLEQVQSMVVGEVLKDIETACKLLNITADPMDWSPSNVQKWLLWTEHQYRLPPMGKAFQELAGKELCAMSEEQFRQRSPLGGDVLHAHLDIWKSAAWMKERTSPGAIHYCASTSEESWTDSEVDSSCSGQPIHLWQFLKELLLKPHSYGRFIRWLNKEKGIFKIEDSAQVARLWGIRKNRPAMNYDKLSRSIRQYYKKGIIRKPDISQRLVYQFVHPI
In short, it runs like this:
as §1

Test [11] deals with T8, ETV7 (Homo sapiens, UniProt Q9Y603 1-341).
T8 sequence: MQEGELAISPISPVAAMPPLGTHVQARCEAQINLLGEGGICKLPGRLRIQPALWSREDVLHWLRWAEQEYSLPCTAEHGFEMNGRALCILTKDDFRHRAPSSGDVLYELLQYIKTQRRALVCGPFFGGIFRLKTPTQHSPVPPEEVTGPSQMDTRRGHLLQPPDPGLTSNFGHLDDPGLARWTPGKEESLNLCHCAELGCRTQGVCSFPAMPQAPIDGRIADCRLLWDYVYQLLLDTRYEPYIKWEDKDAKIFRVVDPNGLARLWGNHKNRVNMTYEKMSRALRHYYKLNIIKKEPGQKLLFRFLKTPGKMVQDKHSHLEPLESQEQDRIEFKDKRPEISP
In short, it runs like this:
as §1

ETV1, sequence (P50549 whole entry): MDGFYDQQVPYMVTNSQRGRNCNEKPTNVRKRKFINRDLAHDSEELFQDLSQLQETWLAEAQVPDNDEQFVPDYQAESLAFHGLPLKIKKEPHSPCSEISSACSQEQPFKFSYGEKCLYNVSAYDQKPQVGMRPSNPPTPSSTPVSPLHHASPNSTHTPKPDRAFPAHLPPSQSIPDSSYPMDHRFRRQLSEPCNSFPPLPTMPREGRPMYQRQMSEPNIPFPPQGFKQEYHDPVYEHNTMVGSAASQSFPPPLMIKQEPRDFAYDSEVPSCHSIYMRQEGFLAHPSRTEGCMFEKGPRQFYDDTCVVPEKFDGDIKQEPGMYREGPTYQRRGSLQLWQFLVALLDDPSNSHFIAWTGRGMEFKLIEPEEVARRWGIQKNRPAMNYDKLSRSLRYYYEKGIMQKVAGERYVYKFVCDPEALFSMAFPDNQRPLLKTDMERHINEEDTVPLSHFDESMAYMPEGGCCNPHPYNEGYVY
ETV5, sequence (P41161 whole entry): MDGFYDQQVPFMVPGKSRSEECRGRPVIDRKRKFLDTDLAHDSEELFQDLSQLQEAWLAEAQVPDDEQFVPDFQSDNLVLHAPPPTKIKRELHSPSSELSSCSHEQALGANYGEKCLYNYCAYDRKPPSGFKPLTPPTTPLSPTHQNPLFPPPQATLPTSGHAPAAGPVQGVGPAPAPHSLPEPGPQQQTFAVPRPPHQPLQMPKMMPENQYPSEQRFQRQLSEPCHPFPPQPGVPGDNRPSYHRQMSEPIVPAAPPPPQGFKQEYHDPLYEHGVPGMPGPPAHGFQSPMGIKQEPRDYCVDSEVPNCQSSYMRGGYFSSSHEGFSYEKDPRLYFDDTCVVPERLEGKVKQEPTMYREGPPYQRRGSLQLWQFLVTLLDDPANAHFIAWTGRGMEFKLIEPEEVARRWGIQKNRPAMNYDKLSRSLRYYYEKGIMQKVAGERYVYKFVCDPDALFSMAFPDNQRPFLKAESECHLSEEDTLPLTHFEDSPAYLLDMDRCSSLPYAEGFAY
ELF4, sequence (Q99607 whole entry): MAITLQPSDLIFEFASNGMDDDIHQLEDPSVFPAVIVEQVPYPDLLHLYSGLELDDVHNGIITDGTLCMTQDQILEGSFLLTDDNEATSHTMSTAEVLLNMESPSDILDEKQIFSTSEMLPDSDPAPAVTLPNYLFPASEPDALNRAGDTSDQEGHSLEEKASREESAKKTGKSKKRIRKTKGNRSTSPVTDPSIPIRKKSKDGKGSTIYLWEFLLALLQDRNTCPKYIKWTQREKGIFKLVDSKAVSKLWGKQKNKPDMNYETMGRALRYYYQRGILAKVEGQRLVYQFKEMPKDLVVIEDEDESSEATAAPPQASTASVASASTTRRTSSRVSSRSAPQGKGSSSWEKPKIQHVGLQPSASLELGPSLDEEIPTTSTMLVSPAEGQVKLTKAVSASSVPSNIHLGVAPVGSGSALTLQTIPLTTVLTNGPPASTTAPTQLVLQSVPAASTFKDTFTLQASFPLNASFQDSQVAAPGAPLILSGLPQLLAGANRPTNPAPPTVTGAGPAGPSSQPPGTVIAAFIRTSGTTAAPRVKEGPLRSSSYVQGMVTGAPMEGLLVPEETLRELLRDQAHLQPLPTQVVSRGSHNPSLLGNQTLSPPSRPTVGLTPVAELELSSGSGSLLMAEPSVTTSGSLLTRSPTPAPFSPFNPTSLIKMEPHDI

Regarding CAGCAT, the binding signal in test [1] was 1 fold enrichment (6-mer frequency, TF over GST control); in test [2] it was 1.03 fold enrichment (6-mer frequency, TF over GST control); in [3] it was 1.03 fold enrichment (6-mer frequency, TF over GST control); in [4], 1.04 fold enrichment (6-mer frequency, TF over GST control); in [5], 1.04 fold enrichment (6-mer frequency, TF over GST control); in test [6], 1.05 fold enrichment (6-mer frequency, TF over GST control). Moreover, the binding signal in [7] was 1.06 fold enrichment (6-mer frequency, TF over GST control); in test [8], 1.03 fold enrichment (6-mer frequency, TF over GST control); in [9], 1.03 fold enrichment (6-mer frequency, TF over GST control); in [10], 1.05 fold enrichment (6-mer frequency, TF over GST control); in [11] it was 1.01 fold enrichment (6-mer frequency, TF over GST control).
